# Records with an inconclusive call do not appear. Entries that show only a call come without a potency. Activity calls are given as the source filed them. Calls follow the shape of the dose curve; as a rule, active = well fitted cell-killing curve with a large enough effect; inconclusive = small, poorly fitted or top-dose-only effect; inactive = flat fitted curve, though single readings scatter.
# Assay: Cell Viability - LYMP1-002 - Assay at 16 hr (AID 948)
# Settings: LYMP1-002 lymphoblastoid cell viability; series mostly up to 92.2 µM
# From the text: NIH Chemical Genomics Center [NCGC]
# NIH Molecular Libraries Screening Centers Network [MLSCN]
# National Institutes of Environmental Health Sciences [NIEHS]
# National Toxicology Program [NTP]
# We have developed a 1536-well cell-based assay for quantitative high throughput screening (qHTS) against a number of cell lines to determine in vitro cytotoxicity of small molecules. This particular assay uses a human lymphoblastoid cell line (LYMP1-002) purchased from Coriell Institute for Medical Research.
# NCGC Assay Protocol Summary:
# The CellTiter-Glo luminescent cell viability assay (Promega) is a homogeneous method to measure the number of viable cells in culture. The end point readout of this assay is based on quantitation of intracellular ATP, an indicator of metabolic activity, using the luciferase reaction. Luciferase catalyzes the oxidation of beetle Luciferin to oxyluciferin and light in the presence of ATP. The luminescent signal is proportional to amount of ATP present.
# Using the CellTiter-Glo luminescent cell viability assay, the amount of cellular ATP was measured in the lymphoblastoid cell line with complete culture medium following compound treatment for 16 hours. The assay was performed in opaque white Kalypsys 1536-well plates. In the screen, tetraoctylammonium bromide was used as positive control. Library compounds were measured for their ability to cause acute toxicity in the cell line, as reflected by a decrease in intracellular ATP levels, in a concentration-dependent manner. […] AC50 values were determined from concentration-response data modeled with the standard Hill equation.
# qHTS protocol for CellTiter Glo lymphoblastoid cellular assay
# [Step] [Parameter] [Value] [Description]
# 1. Reagent; 5 uL; 2500 lymphoblastoid cells/well
# 2. Time; 5 hr; 37 C incubation
# 4. Controls; 23 nL; Tetraoctylammonium bromide 6.4pM to 92 uM
# 5. Time; 16 hr; 37 C incubation
# 6. Reagent; 5 uL; CellTiter Glo reagent
# 7. Time; 30 min; Room Temperature
# 8. Detection; Luminescence; Viewlux plate reader
# Keywords: cell viability, cytotoxicity, lymphoblastoid cell line, luminescence, NTPHTS, NTPHTS_NCGC, NIEHS, DSSTox, MLSMR, MLSCN, NIH Roadmap, qHTS, NCGC
# Potency is read from the fitted curve at half-maximal effect.
row,Compound,Potency
1,C1CCC(NC2CCCCC2)CC1,inactive
2,CC(C)(O)C(=O)Nc1ccc([N+](=O)[O-])c(C(F)(F)F)c1,inactive
3,CCCCCCCCc1ccc(O)cc1,inactive
4,CN(C)[C@@H]1C(=O)C(C(N)=O)=C(O)[C@@]2(O)C(=O)C3=C(O)c4c(O)cccc4[C@@](C)(O)[C@H]3[C@H](O)[C@@H]12,inactive
5,O=[N+]([O-])c1cc([N+](=O)[O-])c2ccccc2c1,inactive
6,CCCCOC(=O)c1ccccc1C(=O)OCc1ccccc1,inactive
7,c1cc2ccc3cccc4ccc(c1)c2c34,inactive
8,O=S(=O)(c1ccc(Cl)cc1)c1ccc(Cl)cc1,inactive
9,CN(C)NC(=O)CCC(=O)O,inactive
10,CC(=O)[O][Hg][c]1ccccc1,6.31 µM (active)
11,Nc1ccc(Sc2ccc(N)cc2)cc1,inactive
12,COc1ccc(C(c2ccc(OC)cc2)C(Cl)(Cl)Cl)cc1,inactive
13,COC(C)(C)CCCC(C)C/C=C/C(C)=C/C(=O)OC(C)C (stereo unspecified),inactive
14,C=CC(=O)NCNC(=O)C=C,inactive
15,Nc1ccc([N+](=O)[O-])cc1,inactive
16,O=C(O)C(Cl)Cl,inactive
17,O=[N+]([O-])c1c2ccccc2cc2ccccc12,inactive
18,CCCCC(CC)COC(=O)c1ccccc1C(=O)OCC(CC)CCCC (stereo unspecified),inactive
19,OCCCBr,inactive
20,Nc1ccc(Cl)cc1,inactive
21,O=C(O)COc1ccccc1,inactive
22,Nc1ccc(Cl)cc1N,inactive
23,Cc1cc(O)ccc1Cl,inactive
24,O=[N+]([O-])c1c(Cl)c(Cl)cc(Cl)c1Cl,inactive
25,CCOP(=O)(NC(C)C)Oc1ccc(SC)c(C)c1 (stereo unspecified),inactive
26,CCOCCOC(C)=O,inactive
